# Screening results as filed in PubChem.
# TDP1 cell CPT – qHTS for Inhibitors of human tyrosyl-DNA phosphodiesterase 1 (TDP1): qHTS in cells in presence of CPT | chicken DT40 Tdp1-/-;hTDP1 cells + 20 nM CPT, ATP luminescence, 48 h | Potency, µM (top dose mostly 46.2 µM), for the others: at the top dose activity change, negative = growth inhibition, usual class: inhibitors | hit rate 12% among 420,000 | AID 686979, 2013; note: potency is the fitted concentration of half-maximal effect; nearly all actives have a fitted effect of over 55% in size
#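 Cell growth measured by CellTiter-Glo luminescence after a minimum 48 h, 37 C compound exposure with 20 nM CPT in Tdp1-knockout DT40 cells stably expressing hTDP1, seeded 400/well; qHTS titration format.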
# HT1080 IDH1KD tx – qHTS for induction of synthetic lethality in tumor cells producing 2HG: qHTS for the HT-1080-IDH1KD cell line | HT-1080 IDH1 knockdown viability, ATP luminescence, 48 h | hit rate 2% among 360,000 | Potency, µM (titrated, usually from 46.1 µM), for the others: at the top dose activity, negative = toxicity, usual class: cytotoxic;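 note: potency is the fitted concentration of half-maximal effect; 0% = DMSO wells and -100% = cell-free medium wells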
#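 Assay cells: HT-1080 with IDH1 knockdown, 750 per well, RPMI/5% FBS. Exposure: 48 h at 37 °C following 2 h pre-incubation. Read: CellTiter-Glo luminescence; fitted concentration-response, curve class assigned.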
# HT1080NT lethal – qHTS for induction of synthetic lethality in tumor cells producing 2HG: qHTS for the HT-1080-NT fibrosarcoma cell line | HT-1080-NT fibrosarcoma viability, CellTiter-Glo ATP luminescence, 48 h | hit rate 1.6% among 360,000 | Potency, µM (doses to about 46.1 µM), inactives show at the top dose activity, negative = less viability, actives largely listed as cytotoxic;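 note: NT is the 2HG producing partner of a matched IDH1 knockdown line; potency is the fitted concentration of half-maximal effect; 0% = DMSO-treated cells and -100% = media-only wells without cells; nearly all actives have a fitted effect of over 55% in size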
#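 Compounds were tested in concentration-response format on HT-1080-NT cells for 48 hours at 37 degrees C. Cell viability came from CellTiter-Glo luminescence; curves were classified by r2, response magnitude and activity.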
# TDP1 cell noCPT – qHTS for Inhibitors of human tyrosyl-DNA phosphodiesterase 1 (TDP1): qHTS in cells in absence of CPT | DT40 Tdp1-/- hTDP1 cells, no CPT, ATP luminescence, 48 h | Potency, µM (series often up to 46.2 µM), inactives show at the top dose activity change, negative = growth inhibition, actives largely listed as inhibitors | hit rate 15% among 420,000 | AID 686978, 2013; note: potency is the fitted concentration of half-maximal effect; nearly all actives have a fitted effect of over 55% in size
#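 Compound effects on proliferation are scored in DT40 Tdp1-/-;hTDP1 cells in the absence of CPT. ATP levels (CellTiter-Glo luminescence) are recorded after a ≥48 hr, 37 °C incubation.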
# IL-1B inflam inh – qHTS for Inhibitors of Inflammasome Signaling: IL-1-beta AlphaLISA Primary Screen; THP-1 LPS/ATP IL-1B secretion, AlphaLISA, 16 h; stronger effect = lower value; activity change, % at 57.5 µM; hit rate 4.7% among 360,000; AID 743279, 2014; in the data active = activity change below about -50%; inconclusive = mostly about -30% to -49%
#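 Secreted IL-1B measured by AlphaLISA bead assay after 16 h compound exposure of THP-1 cells; compounds (final up to 57.5 uM) added 1 h before LPS (250 ng/mL) and ATP (1.25 mM) stimulation; lower signal means less secretion.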
# Numbers without * were called inactive; i = inactive; ? = inconclusive; · = no result shown; [ ] = dose if it differs, or a comment. Only some compounds are listed: those with a hit (about 19% of all), similar ones and a draw of the others. Unless noted, calls come from the whole dose curve; as a rule, active = well fitted curve in the direction sought with a large enough effect; inconclusive = small, poorly fitted or top-dose-only effect, or another doubt; inactive = no such curve, though single readings can be large; an effect the other way counts as inactive or inconclusive. Unless noted, % is set by controls: 0 for no effect and ±100 for the full control effect.
SMILES,TDP1 cell CPT,HT1080 IDH1KD tx,HT1080NT lethal,TDP1 cell noCPT,IL-1B inflam inh
CN(C(=O)COC(=O)CSc1ccc([N+](=O)[O-])cc1)c1ccccc1,23µM*,-4%,-4%,29µM*,0
O=C(O)c1ccc2nc(-c3ccccc3)c(-c3ccccc3)nc2c1,17%,9%,4%,16%,27
COc1ccc(CNC(=O)c2cc(-c3ccc(Br)s3)nc3ccccc23)c(OC)c1,?,·,·,15µM*,·
COc1ccc(C2=Nn3c(nnc3-c3ccc(OC)cc3)SC2)cc1,1.8µM*,?,?,1µM*,2
O=S(=O)(Nc1ccc2c(c1)OCCO2)c1cccc2cccnc12,-20%,-3%,2%,?,19
O=C(c1ccc(F)cc1F)N1CCCc2ccccc21,-30%,0%,-4%,?,-6
Cc1ccc(-c2cc(-c3ccccc3[N+](=O)[O-])[nH]n2)c(O)c1,?,?,-14%,?,30
Cc1c(C(C)C)c(=O)n(-c2ccc(S(=O)(=O)NCc3ccccc3)cc2)n1C,?,?,?,8.2µM*,0
Nc1cccc2nsnc12,1%,-29%,?,?,-12
CCCn1c(NC(=O)C2COc3ccccc3O2)nc2ccccc21 (centres undefined),18µM*,-16%,-22%,18µM*,5
Cc1cc(OC(C)C(=O)N2CCN(c3ccccc3)CC2)c2c(C)c(C)c(=O)oc2c1 (centres undefined),?,-5%,1%,29µM*,-3
Cc1ccc(O)c(C(CC(=O)NC2CCCCC2)c2ccccc2)c1 (centres undefined),-67%,-21%,-8%,23µM*,?
O=c1[nH][nH]c(-c2ccccc2O)c1C(C[N+](=O)[O-])c1ccc(Br)cc1 (centres undefined),3.3µM*,-11%,-6%,2.6µM*,?
Cc1ccccc1CSc1ncc(CO)n1Cc1ccc(F)cc1,18µM*,·,·,?,·
CC(=O)Nc1cc(-c2ccc(C(=O)NC3CC3)cc2)cn2c(-c3cccc(C(C)=O)c3)cnc12,?,?,15µM*,23µM*,-19
Cc1ccc(Cl)cc1-n1c(=O)c2sc3ccccc3c2n(CC(=O)NC2CCCC2)c1=O,-28%,·,·,?,·
CCOC(=O)C1CCN(c2c(C(=O)c3ccc(OC)cc3)cnc3ccccc23)CC1,21µM*,·,·,16µM*,·
C=CCN(c1ccc(C(=O)Nc2ccc(NC(C)=O)cc2)cc1)S(C)(=O)=O,?,-3%,1%,23µM*,28
CC(C)C[C@@H]1CC2=C(C(=O)OC(C)(C)O2)[C@H](c2ccc(Cl)cc2)O1,?,-7%,-1%,18µM*,-9
O=C1c2ccccc2NC2CCCCCN12 (centres undefined),-3%,9%,8%,-3%,0
CCOC(=O)c1sc(NC(=O)C2c3ccccc3Oc3ccccc32)c(C(=O)OCC)c1C,-15%,·,·,-15%,·
CCS(=O)(=O)Nc1cc(C(=O)N[C@H]2CCCCNC2=O)c2c(c1)nc(-c1ccccc1)n2C,1%,·,·,-10%,·
Cn1cc(SCC(=O)NC2CCCCC2)c2ccccc21,-17%,-1%,-1%,2%,2
COc1ccc(-c2noc([C@@H]3O[C@H](CO)[C@H](O)[C@H](O)[C@H]3O)n2)cc1OC,13%,4%,25%,15%,18
N=C1/C(=C/c2cccn2Cc2ccc(Cl)cc2)C(=O)N=C2SC=CN12,-13%,21µM*,16µM*,?,10
SMILES,TDP1 cell CPT,HT1080 IDH1KD tx,HT1080NT lethal,TDP1 cell noCPT,IL-1B inflam inh
Cc1noc(C)c1S(=O)(=O)N(CC(=O)Nc1ccc(F)cc1F)c1ccc(C(C)C)cc1,?,·,·,21µM*,·
CCCC[n+]1c(C)ccc2ccccc21,?,·,·,16µM*,·
O=C(CNC(=O)c1ccc(Br)o1)NNC(=O)c1n[nH]c(=O)c2ccccc12,-2%,6%,-3%,8%,-23
O=C(c1ccccc1)c1nn(-c2ccccc2)c(=O)cc1-c1ccccc1,?,14%,25%,?,-10
CC(=O)n1cc([C@H]2C=C(C(=O)N3CCN(Cc4ccccc4)CC3)O[C@@H](OCc3ccc(CO)cc3)C2)c2ccccc21,7.3µM*,-19%,-15%,7.3µM*,0
CCS(=O)(=O)n1nc(-c2ccco2)nc1N,9%,3%,5%,-13%,0
N#CC1=C(N)NC(SCC(=O)O)=C(C#N)C12CCCC2,-17%,18%,10%,1%,-4
CCC(=O)c1ccc(OCC(O)Cn2nc(C)c(Br)c2C)cc1 (centres undefined),?,2%,0%,-17%,9
Cc1nnc(NC(=O)CSc2nc(C(C)C)nc3ccccc23)s1,6.5µM*,19%,-2%,7.1µM*,8
Cc1cccc(C(=O)Nc2ccc(C(=O)/C=C/c3ccncc3)cc2)c1,?,?,?,?,6
COc1ccc2c(c1)C(C1C(=O)CCCC1=O)c1ccccc1O2 (centres undefined),0%,17%,21%,-2%,3
CC(Sc1ncc(C(F)(F)F)cc1Cl)C(=O)NCC1CCCO1 (centres undefined),1%,1%,3%,-11%,-10
Cn1nc(C(=O)Nc2cccc(C(F)(F)F)c2)c2ccccc2c1=O,3%,1%,13%,?,6
CC(C)N(C(=O)CSc1cn(CC(=O)N2CCCCCC2)c2ccccc12)C(C)C,?,·,·,18µM*,·
CCOC(=O)C1=C(N)c2ccccc2CC1C1CCCC1 (centres undefined),26µM*,-1%,0%,?,-8
COc1ccc[n+](CC(=O)c2ccc(F)cc2)c1,1%,·,·,-25%,·
NC[C@H]1O[C@H](O[C@H]2[C@H](O[C@@H]3O[C@H](CO)[C@@H](O)[C@H]3O)C(O)[C@H](N)C[C@@H]2N)[C@H](N)[C@@H](O)[C@@H]1O (some centres undefined),-15%[21.1 µM],·,·,-9%[21.1 µM],·
COCc1cccc(-c2csc(C(O)c3ccc(OC)cc3)n2)c1 (centres undefined),?,16%,23%,?,17
CCOC(=O)c1c(C)[nH]c(C)c1S(=O)(=O)N1CCCC(C(=O)N2CCN(c3cccc(C)c3C)CC2)C1 (centres undefined),15µM*,·,·,?,·
CCc1ccc(N(C(=O)c2ccoc2C)C(C(=O)NC2CCCC2)c2ccc(OC)cc2)cc1 (centres undefined),23µM*,0%,17%,18µM*,?
